Out of some 360,000 compounds screened, about 3,500 (0.97%) were called active. What follows is part of a selection rich in actives, with near analogues and random picks from the rest. A number with no mark means an inactive call.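 How the source made its calls: active means activation above a per-plate cutoff, the mean activation of sample wells on that plate plus 3 SD (cut at about 8% in these data); inactive means the rest.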

Sequence of Melanocortin receptor 4 (Homo sapiens) (P32245 whole entry, looked up): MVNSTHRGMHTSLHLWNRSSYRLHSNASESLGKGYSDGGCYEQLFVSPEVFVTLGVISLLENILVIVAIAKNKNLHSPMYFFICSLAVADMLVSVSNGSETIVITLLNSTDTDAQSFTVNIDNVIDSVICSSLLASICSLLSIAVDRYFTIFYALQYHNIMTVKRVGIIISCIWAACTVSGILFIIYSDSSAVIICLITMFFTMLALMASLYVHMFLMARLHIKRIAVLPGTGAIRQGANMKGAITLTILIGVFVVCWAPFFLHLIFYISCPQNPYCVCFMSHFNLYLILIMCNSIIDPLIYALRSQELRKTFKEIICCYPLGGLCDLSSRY

This experiment concerns the target Melanocortin receptor 4 (Homo sapiens) (UniProt P32245). The experiment in a line: activators of MC4R beta-arrestin recruitment – cell-based, luminescence, agonist arm of biased-ligand search, primary screen (AID 540308). Conditions: U2OS MC4R beta-arrestin complementation, at 8.9 µM, hits give high values, percent of melanotan II response, DMSO zero.
In the case of `CC(C)c1ccc(CC(=O)N2CCC2(C)C(=O)NS(=O)(=O)c2ccc(C(C)(C)C)cc2)cc1` (stereo unspecified), the activation is 0.36%.
Regarding `CCNC(=O)C1(C)CCCN(Cc2noc(-c3ccccc3OC)n2)C1` (stereo unspecified), the activation is 0.8%.
The figure for `Cc1cc(O)ccc1-c1cc(C(=O)NCc2cc(C(F)(F)F)cc(C(F)(F)F)c2)[nH]n1` is 2.75%.
`CCCNC(=O)C1(C)CCCN(C(=O)c2cccc(OC(C)=O)c2C)C1` (stereo unspecified): the activation was -0.89%.
Take `Cc1nn(C)c(C(=O)NNC(=S)NC2CCCCC2)c1Cl`: the activation was -2.05%.
The figure for `Cc1ccc2nc(-c3ccccn3)cc(C(=O)Nc3ccc4c(c3)OCO4)c2c1` is 8.55% (active); for `CCCNS(=O)(=O)c1ccc2c(c1)CCCN2C(C)=O` it is -3.18%; for `COc1ccc(NC(=O)C2(C)Cc3c(-c4ccc(C(N)=O)cc4)ccnc3O2)cc1` (stereo unspecified) it is 0.47%.
The figure for `CC1(C)CN(CCc2ccccc2)C(=O)[C@H]1CC(=O)Nc1ccc(Br)cc1` is 1.43%; for `CCOC(=O)c1ccc(NC(=O)c2nc[nH]c2C(=O)NCc2ccccc2)cc1` it is 8.44% (active); for `O=C(NCc1cccnc1)c1cccnc1Sc1ccc(Cl)cc1` it is 1.65%.
In the case of `Cc1ccc(/C=N/NC(=O)COc2ccccc2-c2ccccc2)cc1`, the activation is 1.38%.
The figure for `O=C(CSc1cccc2cccnc12)N/N=C/c1cccnc1` is -5.02%; for `COCCCNc1ccn2nc(-c3ccc(CC(C)C)cc3)cc2n1` it is 1.85%.
The figure for `Cc1ccc(-c2cnc(C(O)c3cc(Cl)cc(Cl)c3)[nH]2)cc1` (stereo unspecified) is 9.5% (active).
The figure for `Cc1ccc(-n2c(SCC(=O)NCCC3=CCCCC3)nc3n[nH]c(C)c3c2=N)cc1Cl` is 18.2% (active); for `COCc1cccc(-c2csc(C(O)c3ccc(F)cc3)n2)c1` (stereo unspecified) it is -0.9%.
Consider `CC1(C(=O)NS(=O)(=O)c2ccccc2)CCN1C(=O)C1CCCCC1` (stereo unspecified), for which the activation was -1.69%.
The figure for `O=C(Nc1ccc(Cl)c(C(F)(F)F)c1)C1Cc2c(-c3ccccc3Oc3ccccc3)ccnc2O1` (stereo unspecified) is -1.84%; for `O=C(Cc1ccc(-c2ccccc2)cc1)NC(c1ccccc1)c1ccccc1` it is 9.56% (active).
The figure for `COc1ccc(-c2noc(C(C)NS(=O)(=O)c3ccc(NC(C)=O)cc3)n2)cc1` (stereo unspecified) is -3.52%.
Take `CCc1cccc(NC(=S)N(CCN(C)C)C2CCN(C(C)C)CC2)c1`: the activation was -0.19%.
The figure for `O=C(NC(=S)Nc1ccc(S(=O)(=O)Nc2ncccn2)cc1)c1cccc(Br)c1` is -2.77%; for `CCOC(=O)/C(C#N)=C/c1ccc(OCC(=O)Nc2ccccc2)c(OC)c1` it is 8.67% (active).
The figure for `Cn1c(SCC(=O)Nc2cccc(NC(=O)c3cccs3)c2)nnc1-c1ccncc1` is 0.46%; for `CC(C)CNS(=O)(=O)c1ccc(CCC(=O)NCc2ccc(Cl)cc2)cc1` it is 0.27%.
The figure for `CC(C)Oc1cc(F)ccc1-c1cc(C(=O)Nc2ccc(F)cc2)[nH]n1` is -0.4%.
For `CC1(C(=O)NCC2CCOCC2)Cc2c(-c3cccc(C(N)=O)c3)ccnc2O1` (stereo unspecified), the activation was 0.47%.
The figure for `Cc1nc2c(OCc3ccc(Cl)cc3Cl)cccn2c1N(C)CC1CC1` is -3.94%; for `NS(=O)(=O)c1ccc(NC(=S)Nc2ccc(Br)c(Cl)c2)cc1` it is -1.38%.
The figure for `CC(C)Cn1cc(-c2cncc3nccn23)cn1` is -1.32%; for `Cc1ccc(C)c(C(=O)COC(=O)Cn2[nH]c(=O)c3ccccc3c2=O)c1` it is -1.85%.
The figure for `Cc1ccc(C(=O)NC(=S)Nc2ccc(N3CCOCC3)cc2)cc1` is -0.72%.
With `CC1(C(=O)NCc2ccc3c(c2)OCO3)CCN1C(=O)Cc1cccc2ccccc12` (stereo unspecified), the activation was -2.21%.
The figure for `COc1cccc(CNC(=O)c2nnn(CC(=O)Nc3cc(Cl)ccc3C)c2N)c1` is 11.7% (active); for `O=C(NCc1ccccc1)C1CCCN(S(=O)(=O)c2cccs2)C1` (stereo unspecified) it is 1.44%.
The figure for `O=C(NCCN1CCOCC1)c1ccccc1N1C(=O)[C@@H]2Cc3c([nH]c4ccccc34)C(c3cccc(Cl)c3)N2C1=O` (stereo partly specified) is -1.7%.
`O=CNc1cc(-c2ccc(C(=O)N3CCOCC3)cc2)cn2c(-c3ccc(F)cc3)cnc12`: the activation was 0.33%.
Turning to `CCNC(=O)C1(C)CCCN(C(=O)c2ccc3ccccc3n2)C1` (stereo unspecified), the activation was -0.3%.
The figure for `Cn1cccc1C(=O)NNC(=O)COc1ccc(Br)cc1` is -1.12%.
The figure for `COC(=O)c1sccc1NC(=O)c1cc(OC)c(OC)c(OC)c1` is 10.6% (active); for `COc1ccc(CC(=O)Nc2cc(S(=O)(=O)N3CCCCC3)ccc2N2CCN(C)CC2)cc1` it is -2.51%; for `CCOC(=O)C1CCCN(C(=O)c2cccc3ccccc23)CC1` (stereo unspecified) it is -0.59%.
For `CC(=O)N(CN1C(=O)C2CC=CCC2C1=O)c1cccc(Cl)c1` (stereo unspecified), the activation is -0.75%.
As for `CCNC(=S)Nc1ccc2c(c1)c(=O)n(C)n2Cc1ccc(Cl)cc1`, the activation is -1.45%.
Consider `COc1ccc2nc(NC(=O)c3ccc(Br)s3)sc2c1`, for which the activation was 16.2% (active).
For `COc1ccc(Nc2ncnc3sc(-c4ccccc4)cc23)c(OC)c1`, the activation is 10.6% (active).
The figure for `OC[C@@H]1CN(Cc2cccs2)C[C@H](n2cnc3c(Nc4ccccc4)ncnc32)O1` is 0.44%; for `CC(=O)Nc1cccc(-c2ccnc3c2CC(C)(C(=O)NCc2ccccc2)O3)c1` (stereo unspecified) it is -1.6%.
In the case of `O=C(Nc1ccc(S(=O)(=O)Nc2nccs2)cc1)c1cc(-c2ccncc2)nc2ccccc12`, the activation was 1.73%.
In the case of `Cc1nn2cc(-c3ccc(Cl)cc3)cnc2c1Br`, the activation was 13.2% (active).

(Values after PubChem BioAssay AID540308 (The Scripps Research Institute Molecular Screening Center, 2011).)
